Screening results from PubChem.
This is a sample that favours compounds with a hit; in the whole collection about 4.1% have one here.
DAX1 inh-1: inhibitors of DAX1 repression of SF-1 activated StAR promoter | inhibition, % at 6.8 µM | HEK293T StAR-luciferase reporter, SF-1/DAX-1 repression relief | hit rate 1.1% among 370,000;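 active = inhibition above the mean over all tested compounds plus 3 SD, cut at about 3.6% in these data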;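 also: 0% = DAX-1 cells with DMSO and 100% = cells lacking DAX-1 with DMSO; higher inhibition means more luminescence from relief of DAX-1 repression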
hgDAF-12 ag: agonists of H. glycines DAF-12 nuclear receptor; activation, % at 6.8 µM; hit rate 1.8% among 370,000; HEK293 GAL4-hgDAF12 UAS-luciferase reporter, agonist luminescence; normalized to butyrate control; AID 687014;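 active = activation above a cutoff set at the mean of all screened compounds plus 3 SD, cut at about 10% in these data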;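 also: 0% = DMSO wells and 100% = sodium butyrate wells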
ssDAF-12 act: activates DAF-12 receptor from parasite S. stercoralis; HEK293 ssDAF-12/GRIP1 lit1-tk-luc reporter, luminescence; % of 3 µM dafachronic acid response; activation, % at 6.8 µM; hit rate 1% among 370,000;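 active = activation above the mean over all tested compounds plus 3 SD, cut at about 0.9% in these data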;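 also: 0% = DMSO-only wells and 100% = 3 µM delta7-dafachronic acid wells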
DAX1 inh-2: NR0B1 (DAX1) inhibition. P51843. HEK293 Gal4-DAX1 luciferase reporter, luminescence. inhibition, % at 6.75 µM. hit rate 0.99% among 340,000. AID 504766;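 active = inhibition above the mean over all tested compounds plus 3 SD, cut at about 4.2% in these data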;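 also: 0% = DAX1-transfected cells with DMSO and 100% = empty-vector control cells with DMSO; inhibition shows as a rise in luminescence from relieved DAX1 repression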
Target sequence (P51843 207-470 limits assumed): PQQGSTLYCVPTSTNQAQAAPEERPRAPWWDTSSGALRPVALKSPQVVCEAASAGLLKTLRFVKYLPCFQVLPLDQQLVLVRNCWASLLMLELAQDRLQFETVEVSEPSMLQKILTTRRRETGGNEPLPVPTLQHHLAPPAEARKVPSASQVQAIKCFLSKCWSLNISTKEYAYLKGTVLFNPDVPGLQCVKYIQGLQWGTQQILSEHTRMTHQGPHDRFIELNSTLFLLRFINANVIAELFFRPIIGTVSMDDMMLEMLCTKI
hcDAF-12 act: activates DAF-12 receptor from parasite H. contortus; AID 652067; HEK293 hcDAF-12 lit1-tk-luc reporter, luminescence; 0% DMSO, 100% Δ7-dafachronic acid; activation, % at 6.8 µM; hit rate 1.4% among 370,000;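 active = activation above the mean of all tested compounds plus 3 SD, cut at about 5.5% in these data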;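 also: 100% = response to 3 µM Δ7-dafachronic acid high control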
hgDAF12 conf: hgDAF-12 agonism, confirmation assay; shares compounds with hgDAF-12 ag; HEK293 GAL4-hgDAF12 luciferase reporter, agonist mode; percent of butyrate response; activation, % at 6.8 µM; hit rate 80% among 3,300; AID 743050;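 active = mean activation over triplicate wells above the hit cutoff derived from the earlier primary screen, cut at about 11% in these data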;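 also: 0% = DMSO low control and 100% = 2 mM sodium butyrate high control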
LXR ag 2: LXR-beta agonism as DAF-12 counter-screen; shares compounds with hgDAF-12 ag; 3,300 tested, under 10 active; HEK293 Gal4-LXR luciferase reporter, 24 h; activation, % at 6.8 µM;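 active = mean activation of the triplicate above a set limit carried over from the primary screen, none filed active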
An asterisk follows results filed as active; . = not tested or not shown.

SMILES | DAX1 inh-1 | hgDAF-12 ag | ssDAF-12 act | DAX1 inh-2 | hcDAF-12 act | hgDAF12 conf | LXR ag 2
CCc1ccc(-c2cc(C(=O)N/N=C/c3c[nH]c4ccccc34)[nH]n2)cc1 | -3.3 | 17.7* | 0.7 | 0.1 | 3.0 | 1.4 | 0.2
Cc1cccc(NC(=O)CSc2nccn2Cc2ccco2)c1 | 3.9* | 14.0* | -0.8 | 2.3 | 2.0 | 13.0* | 0.5
COc1ccc(OCc2cccc(C(=O)Nc3cc(C)on3)c2)cc1 | 2.2 | 10.3 | 0.2 | -4.2 | 3.9 | . | .
COC(=O)/C(=C/c1c[nH]c2ccccc12)[N+](=O)[O-] | -0.3 | -1.0 | -0.3 | -0.4 | 2.7 | . | .
CCNc1nc(NCC)n2c(SCC(=O)Nc3ccccc3OC(F)F)nnc2n1 | 0.0 | -1.6 | -1.3 | 0.5 | -1.7 | . | .
O=S1(=O)c2ccc(N3CCC[C@H]3CO)cc2O[C@H]2CCN1C2 | -1.4 | -0.1 | -1.1 | . | 0.1 | . | .
O=C(N/N=C\c1cn[nH]c1-c1ccccc1)c1cccnc1 | 0.8 | 1.3 | -0.6 | -0.1 | 2.2 | . | .
CCOC(=O)[C@]12CCCC=C1N(CCCOC)C(=O)[C@@H]2CC(=O)N1CCN(C(=O)c2ccco2)CC1 | -0.5 | -0.5 | -0.8 | . | 1.3 | . | .
c1cc2c(cc1-c1csc(NNC3=NCCCCC3)n1)OCCO2 | 1.9 | 14.9* | -0.5 | . | 1.1 | 2.8 | 0.3
CCCCOC(=O)c1ccc(NC(=O)C(=O)NCCN(C)C)cc1 | 0.7 | 1.1 | -1.5 | 4.1 | -0.9 | . | .
Cc1ccc2nc(C(C)(C)C)c(Cc3cccc(F)c3)n2c1 | 3.7* | 16.2* | 2.2* | . | 3.5 | 5.3 | 0.2
O=C(O)c1cc(N/N=C/C=C/c2ccccc2[N+](=O)[O-])ccc1Cl | 2.5 | 13.3* | 0.0 | 2.4 | 4.2 | -0.3 | 0.0
CC(=O)c1cccc(NC(=O)c2ccc3ccccc3c2)c1 | 3.2 | 19.2* | 0.8 | 2.2 | 3.9 | 17.0* | 0.8
COc1ccc(/C(O)=C2/C(=O)C(=O)N(c3ccccn3)C2c2ccc(OC)cc2)cc1 (stereo unspecified) | -0.2 | -2.4 | -0.6 | 0.5 | 1.8 | . | .
COc1ccc(CNC(=O)c2cc(-c3ccccc3)c(N3CCOCC3)s2)cc1OC | -1.4 | -0.1 | -0.6 | . | -4.8 | . | .
Fc1cccc(CNC2CCC23CCC(c2ccccc2)CC3)c1 (stereo unspecified) | . | -0.9 | -1.6 | . | 0.3 | . | .
c1ccc(C2=Nc3ccccc3NC(c3ccccc3)C2)cc1 (stereo unspecified) | 3.4 | 14.2* | -0.5 | 2.7 | 0.9 | 14.5* | 0.3
Cn1ncc2c1NC(c1ccc(F)cc1)SCC2=O (stereo unspecified) | -1.3 | 0.9 | -1.1 | 1.9 | -1.6 | . | .
COc1ccc2ccccc2c1/C=N/N1C(=O)CSC1=S | -0.4 | -0.8 | 0.5 | -0.7 | 0.9 | . | .
Cc1cccc(-n2ncc3c(N(C)Cc4ccccc4)ncnc32)c1 | 4.0* | 15.5* | -0.5 | 4.1 | 1.9 | 14.4* | 0.7
COc1ccc(-c2cn3nc(SCC(=O)NC4CCCCC4)ccc3n2)cc1 | 2.1 | 14.9* | 0.1 | 1.6 | 3.8 | 15.1* | 0.8
CCn1c(O)c(/C=C2\C=Nc3ccccc32)sc1=O | 2.0 | 14.0* | -0.4 | 2.2 | 4.5 | 21.5* | 0.7
Cc1nc2sc(-c3ccccc3)nn2c(=O)c1Br | 3.4 | 16.5* | -0.6 | 0.5 | 4.1 | 17.1* | 0.8
Cc1ccc(Nc2nnc(SC3CCOC3=O)s2)cc1 (stereo unspecified) | -0.3 | 1.7 | -1.7 | 0.5 | -1.5 | . | .
c1c2c(cc3sc(N4CCOCC4)nc13)OCO2 | 2.6 | 15.6* | 0.1 | 1.8 | 6.0* | 13.4* | 0.7
CC(C)CCNC(=S)Nc1ccc(F)cc1 | -0.9 | 0.7 | -1.4 | -0.8 | -1.2 | . | .
CCCn1c(=NC(=O)c2ccco2)c(C(=O)OCC)cc2c(=O)n3ccccc3nc21 | 0.8 | 13.4* | 0.5 | 2.1 | 3.6 | 0.5 | 0.0
O=C(Cn1c(=O)cnc2ccccc21)NNC(=O)c1ccc(Cl)cc1 | 0.6 | 2.0 | -0.6 | 0.2 | 0.0 | . | .
CCOC(=O)c1sc(NC(=O)c2ccccc2)cc1C | 1.4 | 16.9* | 0.4 | 0.9 | 2.6 | 12.9* | 0.8
